This note sets out measurements from PubChem BioAssay (NCATS).

Results filed as inconclusive are left out. Values without a mark were called inactive. Activity calls are given as the source filed them. The call rests on the fitted dose curve; in most records, active means well fitted cell-killing curve with a large enough effect; inconclusive means small, poorly fitted or top-dose-only effect; inactive means no such curve, though single readings can be large or run the other way. Starred links: 1 amine or outer side, 2 acyl side, 3 side chain; linkers in the order of their positions; H or OH if unused. Positions of bridges follow the written chain, without caps; N, C: chain ends. Non-standard residues stand in square brackets, D forms with d. Residues, ends and D or L forms follow the SMILES beside them. ξ: configuration not given here. *: point of attachment. X3 = C[C@@H](Oc1ccc([C@H](N[*:1])C(=O)[*:2])cc1)[C@]1(/C=C\C(=O)[*:3])CO1; d(aIle) = CC[C@H](C)[C@@H](N)C(=O)O; X2 = CC(C)[C@@H](O)C(C)C(=O)*; ξNMeF = CNC(Cc1ccccc1)C(=O)O; ξT = CC(O)C(N)C(=O)O; ξS = NC(CO)C(=O)O
On the % scale 0 is the no-effect control and ±100 the full control effect; potency means the concentration at half of the fitted maximal effect.

This assay in a line: MCF7 Cancer Cell Toxicity qHTS against the NCATS CANVASS Library (AID 1347369). Particulars: MCF7 viability, ATP luminescence (CellTiter-Glo), 72 h; series mostly up to 46 µM; activity change, negative = cytotoxicity: at the top concentration. The text has this:
Natural products and their derivatives continue to be wellsprings of nascent therapeutic potential. However, many laboratories have limited resources for biological evaluation, leaving their previously isolated or synthesized compounds largely or completely untested. To address this issue, the Canvass library of natural products was assembled (https://tripod.nih.gov/canvass), in collaboration with academic and industry researchers, for quantitative high-throughput screening (qHTS) across a diverse set of cell-based and biochemical assays. The pure (>85% purity by liquid chromatography/mass spectrometry [LC/MS]) Canvass library of 346 natural products were submitted by 45 academic laboratories and companies around the world. We collected pure natural products to circumvent deconvolution and structure elucidation due to time and resource limitations. The library was formatted into 1536-well plates and evaluated in 50 qHTS (in an 11-pnt concentration series) bioassays with broad scope of disease-relevant mechanisms. The resulting data set from 50 different assays was then systematically analyzed to identify overall trends and specific natural products with interesting biological activities. Reported herein are the results of each individual qHTS and their corresponding assay protocol. This assay uses ATP (luminescence) content to measure the cytotoxiciy of compounds on MCF7 human breast cancer cell line. National Center for Advancing Translational Sciences (NCATS), Rockville, MD National Institute of Health (NIH), Bethesda, Maryland
Cancer Cell Toxicity qHTS protocol: MCF7 cell line 1. In a 1536 well, tissue culture treated white solid bottom plates (Corning 7494), 5 uL of MCF7 cell solution (final concentration of 500 cells / well) was dispensed using the Multidrop Combi dispenser (Thermo Fisher Scientific) into columns 2-48, rows 1-32. DMEM + 10% FBS + 1% Pen/Strep solution was dispensed into column 1, row 1-32 also using the Multidrop Combi dispenser. 2. Control and Compounds were pin transferred (~23nL volume) to the assay plates via Wako Pin-tool (Wako Automation, Richmond VA) equipped with a 1536 pin head. The compounds were transferred to columns 5-48 resulting in a final concentration ranging from 0.17 nM to 103 uM. Dose response titration of Bortezomib was pin transferred into column 2, rows 1-32 (2mM; 1:2 dilution; 16 points) resulting to a final concentration range of 0.3nM - 9.2uM. 3. The assay plates were further incubated in the at 37C, 5% CO2, 95% Rh for 72 hr. 4. After incubation, 3 uL of CellTiterGlo reagent (Promega) was added to the assay plates (column 1-48, rows 1-32) using the Multidrop Combi dispenser. The assay plates were centrifuged for 15 sec at 1000 rpm to remove bubbles. 5. Luminescence signal was acquired via the ViewLux plate reader (PerkinElmer) using a clear emission filter, 2 sec exposure, and 1x binning settings.
In general terms: Quantitative high-throughput screening tests each substance at several concentrations.
With `C[C@]12CC(O)C3[C@@H](CC[C@@H]4C[C@@H](O)CC[C@]34CO)[C@@]1(O)CC[C@@H]2C1=CC(=O)OC1` (stereo not given in full), the Potency is 5230 nM (active). As for `CCCC[C@@H](C)/C=C1/CN2CCC[C@H]2[C@@](C)(O)[C@@H]1O`, the “activity change, negative = cytotoxicity” value is -9.17%. For the compound `C[C@]12CCC3[C@@H](CC[C@@H]4C[C@@H](O)CC[C@]34CO)[C@@]1(O)CC[C@@H]2C1=CC(=O)OC1` (stereo not given in full), the Potency was 1170 nM (active).

As to `COC1=C(C2=C(OC)C(=O)c3cc4c(c(O)c3C2=O)C(=O)O[C@H](C)C4)C(=O)c2c(cc3c(c2O)C(=O)O[C@H](C)C3)C1=O`, the “activity change, negative = cytotoxicity” value is -12.9% [at 15.3 µM]. Turning to `C=CC(C)(C)[C@@]12C[C@H]3C(=O)N/C(=C/c4cnc[nH]4)C(=O)N3[C@@H]1Nc1ccccc12`, the call was inactive.

Regarding `CO[C@@H](/C=C/CC/C=C/C(=O)O)[C@@H](O)[C@H](C)/C=C(\C)[C@H](O)[C@H](C)C(=O)CCCC1CC(=O)NC(=O)C1`, the “activity change, negative = cytotoxicity” value was -22.2%.

In the case of `CC[C@H](C)[C@H]1NC(=O)[C@@H](NC(=O)C(C)[C@H](O)C(C)C)[C@@H](C)OC(=O)C2COC(=O)CNC(=O)/C=C\[C@]3(CO3)[C@@H](C)Oc3ccc(cc3)[C@H](NC1=O)C(=O)N(C)C(Cc1ccccc1)C(=O)NC(C(C)O)C(=O)N2` (stereo not given in full) (X2-T[d(aIle)][X3][ξNMeF][ξT][ξS]; ester 1-C; linker 3-6 via G), the “outcome” value is “inactive [at 27.5 µM]”.

As for `CC[C@]12C=CCN3CC[C@]4(C(=C(C(=O)OC)C1)Nc1ccccc14)[C@@H]32`, the “activity change, negative = cytotoxicity” value is -16.9%. On to `C=C[C@]12C=CCN3CC[C@@]4(c5ccccc5NC(=O)[C@@H]4C1)[C@@H]32`, for which the “activity change, negative = cytotoxicity” value is -17.7%.

For the compound `C=C[C@H]1CN2CCc3c([nH]c4cccc(OC)c34)[C@@H]2C[C@@H]1/C(=C\OC)C(=O)OC`, the “activity change, negative = cytotoxicity” value is -21.6%.

Regarding `CO[C@H]1C[C@H](O[C@H]2[C@@H](O)C[C@H](O[C@H]3CC[C@]4(C=O)[C@H]5CC[C@]6(C)C(C7=CC(=O)OC7)CC[C@]6(O)[C@@H]5CC[C@]4(O)C3)O[C@@H]2C)O[C@H](C)[C@H]1O[C@H]1C[C@@H](OC)[C@@H](O[C@@H]2O[C@H](CO)[C@@H](O)[C@H](O)[C@H]2O)[C@@H](C)O1` (stereo not given in full), the Potency was 166 nM (active). Take `C/C=C/[C@@H]1[C@H]2C[C@@H](C)CC[C@@H]2C(C)=C[C@H]1C(=O)c1c(O)c(-c2ccc(O)cc2)c[nH]c1=O`: the “activity change, negative = cytotoxicity” value is -13.8%. Turning to `CC[C@H]1CN2CCc3c([nH]c4cccc(OC)c34)[C@@H]2C[C@@H]1/C(=C\OC)C(=O)OC`, the compound was called inactive. Consider `c1ccc2nc3c(cc2c1)[nH]c1ccccc13`, for which the result was inactive. As for `O[C@H]1C=C[C@@]23CCN(Cc4cc5c(cc42)OCO5)[C@@H]3C1`, the call was inactive.

As to `CO[C@H]([C@@H](C)[C@H]1O[C@]1(C)C[C@H](C)/C=C/C=C(\C)[C@H]1O[C@@H](CC(=O)O)CC[C@@H]1C)[C@@H](C)O`, the Potency is 5.2 nM (active). With `C=CC(C)(C)[C@@]12C[C@H]3C(=O)N/C(=C\c4cnc[nH]4)C(=O)N3[C@@H]1Nc1ccccc12`, the “activity change, negative = cytotoxicity” value is -25.7%. As to `CC[C@@H]1CN2CCC3(Nc4cccc(OC)c4C3=O)[C@@H]2C[C@@H]1/C(=C\OC)C(=O)OC` (stereo not given in full), the call was inactive. On to `C[N+](C)(C)CCc1c[nH]c2ccccc12`, for which the compound was classed as inactive.

As for `CCC(=O)N[C@@H](C[C@H](C)C(Cl)(Cl)Cl)C(=O)N1C(=O)C=C(OC)[C@@H]1C[C@H](C)C(Cl)Cl`, the “activity change, negative = cytotoxicity” value was 2.02%. Still for that read-out and setting: the value for `C1=C2CCCN[C@H]2C2CC1[C@H]1CCCCN1C2` (stereo not given in full) was -24.6%. Turning to `CCCC[C@@H]1CC[C@H]2CCCC(CCCO)N12` (stereo not given in full), the compound was classed as inactive.

Turning to `CCCCC1CC[C@H]2CCCC(CCC)N12` (stereo not given in full), the “activity change, negative = cytotoxicity” value was -5.91%.

Regarding `CO[C@@]12c3c(C)cc(O)c4c(=O)occ(c34)C(=O)[C@@H]1[C@]13COC(=O)c4c(O)cc(C)c(c41)C(=O)[C@H]2[C@@H]3OC(C)=O`, the “activity change, negative = cytotoxicity” value was 0.556%. As to `CC(C)CC1C(=O)O[C@H](C(C)C)C(=O)N(C)C(CC(C)C)C(=O)O[C@@H](C(C)C)C(=O)N(C)C(CC(C)C)C(=O)O[C@H](C(C)C)C(=O)N(C)C(CC(C)C)C(=O)O[C@@H](C(C)C)C(=O)N1C` (stereo not given in full), the “activity change, negative = cytotoxicity” value was -14.1%.
